Source: PubChem BioAssay
NS1 inh: influenza NS1 inhibition; 0.4% of 270,000 active; Potency, µM (series often up to 46.1 µM), without a hit: at the highest dose activity, positive = more growth; AID 2326; calls by dose curve; also: potency is read from the fitted curve at half-maximal effect; actives are rising curves; nearly all actives have a fitted effect of over 50% in size
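Read-out: OD600 growth recovery of NS1-expressing budding yeast. Cells grown overnight at 30C in -URA glucose medium, washed, resuspended and diluted 1:100 in 2% galactose assay medium, pH 6.0. Same strain lacking NS1 served as positive control.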
Sm TGR inh: inhibitors of Schistosoma mansoni thioredoxin glutathione reductase; AID 485364; Q962Y6; Potency, µM (highest dose often 114 µM), for inactives: top-dose activity change, negative = inhibition, usual class: inhibitors; purified TGR, DTNB reduction, TNB absorbance 405 nm; 3% of 360,000 active; also: potency is read from the fitted curve at half-maximal effect; % is scaled to controls: 0 for no effect and ±100 for the full control effect; nearly all actives have a fitted effect of over 60% in size
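TGR 20 nM + NADPH 100 uM (dispensed conc.), cpd preinc 15 min RT; start with NADPH (500 uM addition) then DTNB (15 mM addition). Kinetic TNB absorbance, 405 nm filter. Four-parameter Hill fit across titration.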
Shiga toxin inh: Shiga toxin inhibition. Vero cells, Shiga toxin protein synthesis inhibition reporter. inhibition, % at 38.7 µM. 9.2% of 290,000 active; in the data active = inhibition mostly above about 28%, no sharp cut-off; inactive = mostly below about 43%; also: 0% is about no effect
Pf growth 48h: inhibits P. falciparum growth in the first generation, 48 h; 5.9% of 310,000 active; Potency, µM (doses to about 28.7 µM), for inactives: at the highest dose activity change, negative = inhibition, usual class: inhibitors; P. falciparum luciferase growth in erythrocytes, 48 h; also: potency is read from the fitted curve at half-maximal effect; % is scaled to controls: 0 for no effect and ±100 for the full control effect
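Luminescence readout; reporter = integrated firefly luciferase in P. falciparum. RBC culture at 2% hematocrit, 0.1% parasitemia final, 37 C/5% CO2; decreased signal taken as growth inhibition.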
Cycloheximide cs: counter-screen hit for Shiga toxin inhibitors, cycloheximide; max response, %; cell reporter, cycloheximide protein synthesis inhibition counterscreen; 12% of 300,000 active; AID 2314; in the data active = max response mostly above about 13%, no sharp cut-off; inactive = mostly below about 14%; also: read at 38.3 µM for the half of the compounds with a filed dose; 0% is about no effect
Pf growth 96h: P. falciparum growth inhibition at 96 hours; P. falciparum luciferase reporter growth, 96 h; Potency, µM (titrated, usually from 28.7 µM), without a hit: at the highest dose activity change, negative = inhibition, most hits filed as inhibitors; 6.9% of 320,000 active; AID 504834; also: potency is read from the fitted curve at half-maximal effect; % is scaled to controls: 0 for no effect and ±100 for the full control effect
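Luminescence readout: decreased luciferase signal marks inhibited growth of reporter-expressing P. falciparum in infected red cells (2% hematocrit, 0.05% parasitemia final), exposed to compound two generations (96 h, 37 C, 5% CO2).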
* hit, by the source's call. The list is not random: actives were taken first. Their share in the collection is about 21%. Unless noted, calls follow the shape of the dose curve; as a rule, active = well fitted curve in the direction sought with a large enough effect; inconclusive = small, poorly fitted or top-dose-only effect, or another doubt; inactive = no such curve, though single readings can be large; an effect the other way counts as inactive or inconclusive.

What do the screens show for `CCOC(=O)C1=C(C)Nc2sc(C(=O)c3ccc(OC)cc3)c(N)c2C1c1ccc(C(=O)OC)cc1` (stereo unspecified)?
NS1 inh: 27%; Sm TGR inh: -10%; Shiga toxin inh: 26; Pf growth 48h: 7.4µM*; Cycloheximide cs: -2; Pf growth 96h: 5.9µM*

What do the screens show for `C/C(=N\NC(=O)c1cccs1)c1c(O)cc(C)oc1=O`?
NS1 inh: -39%; Sm TGR inh: -9%; Shiga toxin inh: 84*; Pf growth 48h: 25%; Cycloheximide cs: 51*; Pf growth 96h: inconclusive

How did CCCC1(C(=O)OC)NC(c2ccc(OC)c(OC)c2)C2C(=O)N(c3ccc4c(c3)OCO4)C(=O)C21 (stereo unspecified) do in these assays?
NS1 inh: -2%; Sm TGR inh: -2%; Shiga toxin inh: 12; Cycloheximide cs: -2; Pf growth 96h: 80%

How did COc1ccc2nc(NC(=O)/C=C/c3ccc4c(c3)OCO4)sc2c1 do in these assays?
NS1 inh: 4%; Sm TGR inh: -12%; Shiga toxin inh: 18; Pf growth 48h: -1%; Cycloheximide cs: 4; Pf growth 96h: 1.9µM*

What do the screens show for `CC(C)CN(C(=O)Cn1ccccc1=O)C1CCS(=O)(=O)C1` (stereo unspecified)?
Sm TGR inh: -3%; Pf growth 48h: -13%; Pf growth 96h: 2%

How did CCOC(=O)c1c(NC(=O)c2c(-c3ccccc3)noc2C)sc(C)c1-c1ccccc1 do in these assays?
NS1 inh: 14%; Sm TGR inh: -25%; Shiga toxin inh: -5; Cycloheximide cs: -6; Pf growth 96h: 6.6µM*

Results for Cc1ccccc1C(=O)Nc1nnc(S(=O)(=O)N2CCCCC2)s1 ?
NS1 inh: 9%; Sm TGR inh: 6%; Shiga toxin inh: -4; Pf growth 48h: 1%; Cycloheximide cs: -3; Pf growth 96h: -23%

How did COc1ccccc1N1C(=NC(=O)CCc2ccccc2)SC2CS(=O)(=O)CC21 (stereo unspecified) do in these assays?
NS1 inh: 3%; Sm TGR inh: 1%; Shiga toxin inh: -2; Pf growth 48h: 4%; Cycloheximide cs: -2; Pf growth 96h: -1%

Results for CCC(NC(=O)c1cccc(Cn2cc([N+](=O)[O-])cn2)c1)c1ccc(C(C)C)cc1 (stereo unspecified) ?
NS1 inh: 3%; Sm TGR inh: 5%; Shiga toxin inh: 7; Pf growth 48h: -14%; Cycloheximide cs: 11*

How did CC(c1ccco1)N(C(=O)c1ccc(C#N)cc1)c1ccccn1 (stereo unspecified) do in these assays?
NS1 inh: 4%; Sm TGR inh: 1%; Shiga toxin inh: -52; Pf growth 48h: 3%; Cycloheximide cs: -4

Results for Cc1cnc(NC(=O)CC(C)c2ccccc2)s1 (stereo unspecified) ?
NS1 inh: -4%; Sm TGR inh: 10%; Shiga toxin inh: 60*; Pf growth 48h: 4%; Cycloheximide cs: 28*; Pf growth 96h: 30%

What do the screens show for `COc1ccc(N2CCN(c3ncnc4c3cnn4-c3ccc(C)cc3C)CC2)cc1`?
NS1 inh: -2%; Sm TGR inh: -2%; Shiga toxin inh: -4; Pf growth 48h: inconclusive; Cycloheximide cs: -1; Pf growth 96h: 138%

How did CCC(C)C(NC(N)=O)C(=O)Nc1ccc(OCc2ccccc2)cc1 (stereo unspecified) do in these assays?
NS1 inh: -10%; Sm TGR inh: 1%; Shiga toxin inh: 26*; Pf growth 48h: 7%; Cycloheximide cs: 22*; Pf growth 96h: 88%

Results for CC(C)c1ccc(N2C=Nc3ccc(C(C)C)cc3C2)cc1 ?
NS1 inh: -10%; Sm TGR inh: 3%; Shiga toxin inh: 52*; Pf growth 48h: inconclusive; Cycloheximide cs: 19*; Pf growth 96h: inconclusive

What do the screens show for `CCOC(=O)CCNC(C)C1COc2ccccc2O1` (stereo unspecified)?
NS1 inh: 4%; Sm TGR inh: 2%; Shiga toxin inh: 15; Pf growth 48h: 26%; Cycloheximide cs: -1; Pf growth 96h: 7%

Results for c1ccc(-c2noc(CN3CCCC(OCc4ccccn4)C3)n2)cc1 (stereo unspecified) ?
NS1 inh: -9%; Sm TGR inh: -5%; Shiga toxin inh: 1; Pf growth 48h: 1%; Cycloheximide cs: 8; Pf growth 96h: inconclusive

Results for COc1ccc(CCNC(=O)c2cc(-c3ccccc3)nc3ccccc23)cc1OC ?
Sm TGR inh: -1%

Results for COc1ccccc1NC(=O)C12CC3CC(C1)CC(c1ccc(C)cc1)(C3)C2 ?
NS1 inh: 21%; Sm TGR inh: 31%; Shiga toxin inh: -1; Pf growth 48h: 0.66µM*; Cycloheximide cs: -4; Pf growth 96h: 66%

How did O=Cc1c(-c2ccccc2)cc2oc3ccccc3cc1-2 do in these assays?
NS1 inh: 0%; Sm TGR inh: 7%; Shiga toxin inh: 72*; Cycloheximide cs: 40*; Pf growth 96h: 172%

How did CCOc1ccc2oc(=O)cc(CN3CCN(c4ccc(Cl)cc4)CC3)c2c1 do in these assays?
Sm TGR inh: 0%

What do the screens show for `CCCCNC(=S)NNC(=O)c1csc(C(C)C)c1`?
NS1 inh: -4%; Sm TGR inh: -1%; Shiga toxin inh: 30*; Pf growth 48h: 37%; Cycloheximide cs: 16; Pf growth 96h: 166%

What do the screens show for `Cc1ccc(-c2nc(C=Nc3ccc(O)cc3)c(O)o2)cc1`?
Sm TGR inh: -22%; Shiga toxin inh: 125*; Pf growth 48h: inconclusive; Cycloheximide cs: 44*; Pf growth 96h: 12%

How did COc1ccc(NS(=O)(=O)c2cnc[nH]2)cc1 do in these assays?
Sm TGR inh: 1%; Shiga toxin inh: -9; Pf growth 48h: 3%; Cycloheximide cs: -3; Pf growth 96h: 5%

Results for O=C(NCc1nnc(SCc2ccc(F)cc2)n1-c1ccccc1)C12CC3CC(CC(C3)C1)C2 ?
NS1 inh: -3%; Sm TGR inh: -3%; Shiga toxin inh: -7; Pf growth 48h: 9.3µM*; Cycloheximide cs: -9; Pf growth 96h: inconclusive

What do the screens show for `CCOC(=O)c1c(-c2ccc(C)o2)csc1NC(=O)CN1CCC(C(N)=O)CC1`?
NS1 inh: 0%; Sm TGR inh: 14µM*; Shiga toxin inh: 24; Pf growth 48h: inconclusive; Cycloheximide cs: -5; Pf growth 96h: inconclusive

Results for COCCN(C(=O)COC(=O)CCC1CCCC1)c1c(N)n(Cc2ccccc2)c(=O)[nH]c1=O ?
Sm TGR inh: -2%; Pf growth 48h: -13%; Pf growth 96h: inconclusive

Results for Cc1c(-c2ccccc2)c(=O)oc2c(CN3CCN(C)CC3)c(O)ccc12 ?
Sm TGR inh: 30%

How did Cc1ccnc(NC(=O)CCC(=O)N(CC(=O)NCc2ccc(F)cc2)c2cccc(F)c2)c1 do in these assays?
NS1 inh: 4%; Sm TGR inh: -4%; Shiga toxin inh: -7; Pf growth 48h: 7%; Cycloheximide cs: -1; Pf growth 96h: 32%

What do the screens show for `O=Cc1cn(CCCOc2ccccc2)c2ccccc12`?
NS1 inh: 17%; Sm TGR inh: 7%; Shiga toxin inh: 51*; Pf growth 48h: 129%; Cycloheximide cs: 55*; Pf growth 96h: 7%
